Experimental findings from PubChem BioAssay (EPA / NIEHS) are described below.

The nature of test [1]: ATG_XTT_Cytotoxicity_XSP1: Cytotoxicity Assessment in the Attagene TRANS-FACTORIAL Multi-Species (XSP1) HepG2 Assay (AID 2283810). The method, boiled down:
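XTT viability readout taken at 24 hours post-dosing in HepG2 liver cells co-treated with 3 nM 6-alpha-fluorotestosterone. Signal loss relative to DMSO controls reflects cytotoxicity.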

The nature of test [2]: ATG_M_06_XSP2: Attagene TRANS-FACTORIAL Multi-Species (XSP2) HepG2 Assay for M06 Transcription Factor (Internal Marker) (AID 2283811).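 Further: hits are increases in signal above the DMSO baseline.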 The method, boiled down:
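HepG2, multiplexed reporter transfection; 24 h dosing; AR stimulated with 3 nM 6-alpha-fluorotestosterone + 1.5 nM norgestrel; RNA → RT-PCR → 6-FAM primer extension → HpaI → CE. Positive direction vs DMSO.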

The test system of test [3] is turtle Estrogen Receptor (ERa), gene 101933533. In words: ATG_trERa_XSP2: Attagene TRANS-FACTORIAL Multi-Species (XSP2) HepG2 Assay for turtle Estrogen Receptor (ERa) (AID 2283812).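 Further: human HepG2 liver cells transiently expressing turtle ERa-Gal4 chimeric receptor; actives raise reporter signal above DMSO so AC50 reflects agonist activity.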 The method, boiled down: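 HepG2 cells transiently transfected with GAL4-UAS reporter units expressing turtle ERa-Gal4 chimera. Reporter mRNA measured after 24 h dosing by RT-PCR, fluorescent labelling and capillary electrophoresis; gain of signal fitted versus DMSO.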

Test [4] addresses zebrafish Estrogen Receptor (ER1), esr1 (gene 259252) (UniProt P57717). Briefly: ATG_zfER1_XSP2: Attagene TRANS-FACTORIAL Multi-Species (XSP2) HepG2 Assay for zebrafish Estrogen Receptor (ER1) (AID 2283816). The method, boiled down:
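HepG2 cells transiently transfected with a GAL4-UAS reporter and a chimeric zebrafish ER1-Gal4 construct, dosed 24 h. Reporter mRNA quantified by RT-PCR, labelling, HpaI digestion and capillary electrophoresis, relative to DMSO.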

Test [5] concerns the target chicken Estrogen Receptor (ERa), ESR1 (gene 396099) (UniProt P06212). Briefly: ATG_chERa_XSP2: Attagene TRANS-FACTORIAL Multi-Species (XSP2) HepG2 Assay for chicken Estrogen Receptor (ERa) (AID 2283817).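 Further: actives raise reporter signal above DMSO so AC50 reflects ER activation.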 The method, boiled down:
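Transient MRTU transfection of HepG2 → 24 h chemical dosing → TriZol RNA, oligo(dT) RT → PCR, 6-FAM primer extension, HpaI digest → CE quantitation of chicken ERa-Gal4-driven reporter mRNA. Positive direction vs DMSO.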

Test [6] deals with zebrafish Estrogen Receptor (ER2a), gene 317734. In words: ATG_zfER2a_XSP2: Attagene TRANS-FACTORIAL Multi-Species (XSP2) HepG2 Assay for zebrafish Estrogen Receptor (ER2a) (AID 2283818).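 Further: hits raise reporter mRNA so AC50 reflects activation of zebrafish ER2a.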 The method, boiled down: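 HepG2 cells transiently transfected with GAL4-UAS reporter units and chimeric zebrafish ER2a-Gal4, exposed 24 h; medium contains 3 nM 6-alpha-fluorotestosterone and 1.5 nM norgestrel. Reporter mRNA quantified by RT-PCR, HpaI digestion, capillary electrophoresis; gain versus DMSO.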

Test [7] deals with frog Estrogen Receptor (ER), gene 398734. Briefly: ATG_frER1_XSP2: Attagene TRANS-FACTORIAL Multi-Species (XSP2) HepG2 Assay for frog Estrogen Receptor (ER) (AID 2283821).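 Further: hits raise reporter mRNA above DMSO baseline so potency means agonist or activator.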 In outline: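 Steps: transfect HepG2 with multiple reporter transcription units; treat with chemical for 24 h; isolate RNA, reverse-transcribe, PCR-amplify, label with 6-FAM, digest with HpaI; resolve fragments by capillary electrophoresis. Signal is scored against DMSO.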

Test [8] concerns zebrafish Estrogen Receptor (ER2b), gene 317733. In words: ATG_zfER2b_XSP2: Attagene TRANS-FACTORIAL Multi-Species (XSP2) HepG2 Assay for zebrafish Estrogen Receptor (ER2b) (AID 2283823).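 Further: fitted upward as reporter gain over DMSO so potency reflects activation.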 The method, boiled down:
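Transcriptional induction measured as reporter mRNA (RT-PCR, fluorescent capillary electrophoresis) in transiently transfected HepG2 cells after 24 h dosing; DMSO served as negative control and baseline.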

Test [9] concerns the target Estrogen receptor (Homo sapiens) (UniProt P03372). In words: ATG_hERa_XSP2: Attagene TRANS-FACTORIAL Multi-Species (XSP2) HepG2 Assay for human Estrogen Receptor (ERa) (AID 2283827). In outline: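 HepG2 cells transiently transfected with multiplexed GAL4-UAS reporters driven by chimeric receptor-Gal4 proteins, dosed 24 h with 3 nM 6-alpha-fluorotestosterone and 1.5 nM norgestrel present. Reporter mRNA by RT-PCR and capillary electrophoresis; gain-of-signal fit versus DMSO.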

The subject of test [10] is frog Estrogen Receptor (ER2), gene 100174814. Briefly: ATG_frER2_XSP2: Attagene TRANS-FACTORIAL Multi-Species (XSP2) HepG2 Assay for frog Estrogen Receptor (ER2) (AID 2283828). The method, boiled down: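 Multiplexed transactivation in HepG2: frog estrogen receptor fused to Gal4 drives a UAS reporter. Signal is reporter mRNA after 24 h treatment.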
The target of test [11] is Peroxisome proliferator-activated receptor gamma (Homo sapiens) (UniProt P37231). Briefly: ATG_hPPARg_XSP2: Attagene TRANS-FACTORIAL Multi-Species (XSP2) HepG2 Assay for human Peroxisome Proliferator-activated Receptor gamma (PPARg) (AID 2283829).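 Further: actives raise reporter mRNA above DMSO so AC50 reflects PPARg activation.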 The method, boiled down:
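Human HepG2 cells carried transiently transfected Gal4 reporter units and were treated with chemical for 24 h alongside androgen-receptor stimulants (3 nM 6-alpha-fluorotestosterone, 1.5 nM norgestrel). Reporter transcripts were detected by RT-PCR with capillary electrophoresis, analysed in the positive direction against DMSO.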

Test [12] concerns the target mouse Peroxisome Proliferator-activated Receptor gamma (PPARg), Pparg (gene 19016) (UniProt P37238). Briefly: ATG_mPPARg_XSP2: Attagene TRANS-FACTORIAL Multi-Species (XSP2) HepG2 Assay for mouse Peroxisome Proliferator-activated Receptor gamma (PPARg) (AID 2283830).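 Further: hits are gains in reporter mRNA above DMSO so AC50 marks activation.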 In outline:
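HepG2 cells transiently transfected with GAL4-UAS reporter units for chimeric NR-Gal4 proteins including mouse PPARg, exposed 24 h; medium contained 3 nM 6-alpha-fluorotestosterone and 1.5 nM norgestrel. Reporter mRNA quantified by RT-PCR, HpaI digestion and capillary electrophoresis, vs DMSO.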

For test [13], the target named is GAL4 Transcription Factor (Internal Marker), GAL4 (gene 855828) (UniProt P04386). In words: ATG_GAL4_XSP2: Attagene TRANS-FACTORIAL Multi-Species (XSP2) HepG2 Assay for GAL4 Transcription Factor (Internal Marker) (AID 2283814).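 Further: GAL4 reporter mRNA background control in MRTU transfected cells not a receptor target.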 In outline: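 HepG2 cells transiently transfected with GAL4-UAS reporter units, stimulated with 3 nM 6-alpha-fluorotestosterone plus 1.5 nM norgestrel, dosed 24 h. Reporter mRNA by RT-PCR/capillary electrophoresis; gain-of-signal fit versus DMSO, background control.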
Chain of GAL4 Transcription Factor (Internal Marker), GAL4 (gene 855828) (P04386 whole entry, looked up, the tested form may be a part): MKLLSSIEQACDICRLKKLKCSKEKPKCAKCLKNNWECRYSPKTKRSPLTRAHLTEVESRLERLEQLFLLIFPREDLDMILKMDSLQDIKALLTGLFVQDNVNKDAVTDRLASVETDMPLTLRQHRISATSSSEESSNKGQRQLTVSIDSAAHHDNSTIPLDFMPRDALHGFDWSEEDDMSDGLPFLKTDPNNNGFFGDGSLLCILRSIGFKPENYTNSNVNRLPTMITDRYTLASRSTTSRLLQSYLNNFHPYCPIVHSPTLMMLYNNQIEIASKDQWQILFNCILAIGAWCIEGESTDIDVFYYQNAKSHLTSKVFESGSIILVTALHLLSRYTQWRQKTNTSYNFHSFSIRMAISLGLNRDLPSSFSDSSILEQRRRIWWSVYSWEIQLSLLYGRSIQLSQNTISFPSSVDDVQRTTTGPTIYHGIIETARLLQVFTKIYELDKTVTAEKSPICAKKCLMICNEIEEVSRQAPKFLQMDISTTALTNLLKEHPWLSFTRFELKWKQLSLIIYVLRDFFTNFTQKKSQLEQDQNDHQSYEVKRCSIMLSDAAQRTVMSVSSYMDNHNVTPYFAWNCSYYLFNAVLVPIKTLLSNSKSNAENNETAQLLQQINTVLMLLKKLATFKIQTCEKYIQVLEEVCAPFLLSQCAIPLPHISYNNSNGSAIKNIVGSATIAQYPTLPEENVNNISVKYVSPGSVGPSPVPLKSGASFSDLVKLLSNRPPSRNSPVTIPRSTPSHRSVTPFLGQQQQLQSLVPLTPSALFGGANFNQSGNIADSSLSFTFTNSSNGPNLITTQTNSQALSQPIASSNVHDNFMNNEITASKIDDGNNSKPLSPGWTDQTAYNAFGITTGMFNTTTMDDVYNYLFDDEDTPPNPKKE

Test [14] can be described thus: ATG_M_32_XSP2: Attagene TRANS-FACTORIAL Multi-Species (XSP2) HepG2 Assay for M19 Transcription Factor (Internal Marker) (AID 2283826). In outline: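 An internal background marker among multiplexed transfected reporters in HepG2 liver cells was measured 24 h after dosing. Androgen receptor stimulation came from 3 nM 6-alpha-fluorotestosterone and 1.5 nM norgestrel.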

For test [15], the target named is Nuclear receptor subfamily 1 group I member 2 (Mus musculus) (UniProt O54915). Briefly: ATG_mPXR_XSP2: Attagene TRANS-FACTORIAL Multi-Species (XSP1) HepG2 Assay for mouse Pregnane X Receptor (PXR) (AID 2283831). The method, boiled down:
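Fluorescence signals from capillary electrophoresis of RT-PCR-amplified reporter mRNA give the readout, gain-of-signal versus DMSO. Transfected HepG2 cells, 24 h dosing, medium contained 3 nM 6-alpha-fluorotestosterone and 1.5 nM norgestrel.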

In test [16] the test system is turtle Androgen Receptor (AR), gene 101947425. In words: ATG_trAR_XSP2: Attagene TRANS-FACTORIAL Multi-Species (XSP2) HepG2 Assay for turtle Androgen Receptor (AR) (AID 2283815).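 On AC50: potency for gain of reporter signal meaning activation above DMSO baseline.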 In outline: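 HepG2 cells transiently transfected with GAL4-UAS reporter units for chimeric NR-Gal4 receptors; 24 h dosing in presence of 3 nM 6-alpha-fluorotestosterone and 1.5 nM norgestrel. Reporter mRNA by RT-PCR and capillary electrophoresis, gain of signal versus DMSO.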

Test [17] concerns chicken Androgen Receptor (AR), gene 422165. Briefly: ATG_chAR_XSP2: Attagene TRANS-FACTORIAL Multi-Species (XSP2) HepG2 Assay for chicken Androgen Receptor (AR) (AID 2283819).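 Further: hits raise reporter mRNA above DMSO so potency is for activation.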 In outline:
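HepG2 cells transiently transfected with chicken AR–GAL4 chimeric reporter constructs, stimulated with 3 nM 6-alpha-fluorotestosterone plus 1.5 nM norgestrel, dosed 24 h. Reporter mRNA quantified by RT-PCR and capillary electrophoresis; gain of signal fitted versus DMSO.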

In test [18] the test system is frog Androgen Receptor (AR), gene 399456. Briefly: ATG_frAR_XSP2: Attagene TRANS-FACTORIAL Multi-Species (XSP2) HepG2 Assay for frog Androgen Receptor (AR) (AID 2283824).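 Further: actives raise reporter signal above DMSO so AC50 reflects agonist-like induction.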 The method, boiled down:
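HepG2 cells transiently transfected with GAL4-UAS reporter units and frog (Xenopus laevis) AR-Gal4 chimera; reporter mRNA measured 24 h after dosing by RT-PCR and capillary electrophoresis. Gain of signal fitted relative to DMSO baseline.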

Records with an inconclusive call do not appear. The source made the active and inactive calls. How the source made its calls: active means hit-call score of the fitted dose curve at least 0.9, where 1 is the maximum; inconclusive means response in the unintended direction; inactive means score below 0.9.

Chain of zebrafish Estrogen Receptor (ER1), esr1 (gene 259252) (P57717 whole entry, looked up, the tested form may be a part): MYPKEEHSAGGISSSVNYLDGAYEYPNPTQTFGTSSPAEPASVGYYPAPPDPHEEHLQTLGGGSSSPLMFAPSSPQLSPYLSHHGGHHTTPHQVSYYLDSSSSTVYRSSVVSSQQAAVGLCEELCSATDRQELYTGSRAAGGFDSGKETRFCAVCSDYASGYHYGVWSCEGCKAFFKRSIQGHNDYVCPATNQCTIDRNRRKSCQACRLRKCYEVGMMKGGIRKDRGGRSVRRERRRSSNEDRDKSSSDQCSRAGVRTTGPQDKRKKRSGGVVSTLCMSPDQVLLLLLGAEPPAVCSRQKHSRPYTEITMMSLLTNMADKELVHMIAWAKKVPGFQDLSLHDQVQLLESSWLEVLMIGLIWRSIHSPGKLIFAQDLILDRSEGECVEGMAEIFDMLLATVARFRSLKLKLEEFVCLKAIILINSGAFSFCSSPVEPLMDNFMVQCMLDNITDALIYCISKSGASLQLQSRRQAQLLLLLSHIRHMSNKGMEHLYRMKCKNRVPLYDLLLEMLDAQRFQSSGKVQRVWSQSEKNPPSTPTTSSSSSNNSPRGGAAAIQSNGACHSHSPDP
Chain of Nuclear receptor subfamily 1 group I member 2 (Mus musculus) (O54915 whole entry, looked up): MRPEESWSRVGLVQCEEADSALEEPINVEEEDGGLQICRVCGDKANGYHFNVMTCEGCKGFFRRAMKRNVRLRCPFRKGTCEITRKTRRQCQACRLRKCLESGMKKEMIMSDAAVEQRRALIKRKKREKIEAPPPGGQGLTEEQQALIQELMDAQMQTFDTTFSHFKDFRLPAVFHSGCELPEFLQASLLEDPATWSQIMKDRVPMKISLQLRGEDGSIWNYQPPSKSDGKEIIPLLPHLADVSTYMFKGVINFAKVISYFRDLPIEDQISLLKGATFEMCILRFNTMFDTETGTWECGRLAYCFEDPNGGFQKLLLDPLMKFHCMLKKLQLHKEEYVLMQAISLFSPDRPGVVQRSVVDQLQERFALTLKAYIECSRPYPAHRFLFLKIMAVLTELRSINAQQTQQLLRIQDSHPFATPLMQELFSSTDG
Chain of Estrogen receptor (Homo sapiens) (P03372 whole entry, looked up, the tested form may be a part): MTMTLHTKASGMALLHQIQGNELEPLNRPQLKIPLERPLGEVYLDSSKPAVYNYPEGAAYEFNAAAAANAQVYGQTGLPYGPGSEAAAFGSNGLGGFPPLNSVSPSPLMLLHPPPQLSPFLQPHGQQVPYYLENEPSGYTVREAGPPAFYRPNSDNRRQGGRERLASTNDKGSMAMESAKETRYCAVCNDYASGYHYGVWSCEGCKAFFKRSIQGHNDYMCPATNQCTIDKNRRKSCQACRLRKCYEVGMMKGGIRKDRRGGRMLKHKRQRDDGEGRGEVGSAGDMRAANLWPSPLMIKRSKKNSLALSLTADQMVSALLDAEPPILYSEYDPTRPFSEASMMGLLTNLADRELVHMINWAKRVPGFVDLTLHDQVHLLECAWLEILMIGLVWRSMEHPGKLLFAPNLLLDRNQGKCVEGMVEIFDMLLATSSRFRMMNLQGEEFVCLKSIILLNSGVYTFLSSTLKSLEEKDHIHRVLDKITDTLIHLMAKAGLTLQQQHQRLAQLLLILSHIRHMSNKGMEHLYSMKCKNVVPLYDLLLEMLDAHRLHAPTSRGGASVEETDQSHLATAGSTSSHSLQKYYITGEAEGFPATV
Chain of Peroxisome proliferator-activated receptor gamma (Homo sapiens) (P37231 whole entry, looked up, the tested form may be a part): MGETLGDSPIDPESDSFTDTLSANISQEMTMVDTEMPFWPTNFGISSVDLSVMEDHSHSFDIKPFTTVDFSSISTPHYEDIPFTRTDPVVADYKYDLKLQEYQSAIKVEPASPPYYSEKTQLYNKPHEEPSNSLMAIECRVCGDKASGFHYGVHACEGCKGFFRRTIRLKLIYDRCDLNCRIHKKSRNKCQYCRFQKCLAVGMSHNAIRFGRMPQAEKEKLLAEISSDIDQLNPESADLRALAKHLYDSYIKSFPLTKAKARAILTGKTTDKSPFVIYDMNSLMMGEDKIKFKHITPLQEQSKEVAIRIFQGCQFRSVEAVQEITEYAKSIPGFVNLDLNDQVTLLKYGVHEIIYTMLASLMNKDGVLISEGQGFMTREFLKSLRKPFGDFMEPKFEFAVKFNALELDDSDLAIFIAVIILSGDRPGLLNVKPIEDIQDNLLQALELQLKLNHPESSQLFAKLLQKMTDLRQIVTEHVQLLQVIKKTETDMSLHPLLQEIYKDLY
Chain of chicken Estrogen Receptor (ERa), ESR1 (gene 396099) (P06212 whole entry, looked up, the tested form may be a part): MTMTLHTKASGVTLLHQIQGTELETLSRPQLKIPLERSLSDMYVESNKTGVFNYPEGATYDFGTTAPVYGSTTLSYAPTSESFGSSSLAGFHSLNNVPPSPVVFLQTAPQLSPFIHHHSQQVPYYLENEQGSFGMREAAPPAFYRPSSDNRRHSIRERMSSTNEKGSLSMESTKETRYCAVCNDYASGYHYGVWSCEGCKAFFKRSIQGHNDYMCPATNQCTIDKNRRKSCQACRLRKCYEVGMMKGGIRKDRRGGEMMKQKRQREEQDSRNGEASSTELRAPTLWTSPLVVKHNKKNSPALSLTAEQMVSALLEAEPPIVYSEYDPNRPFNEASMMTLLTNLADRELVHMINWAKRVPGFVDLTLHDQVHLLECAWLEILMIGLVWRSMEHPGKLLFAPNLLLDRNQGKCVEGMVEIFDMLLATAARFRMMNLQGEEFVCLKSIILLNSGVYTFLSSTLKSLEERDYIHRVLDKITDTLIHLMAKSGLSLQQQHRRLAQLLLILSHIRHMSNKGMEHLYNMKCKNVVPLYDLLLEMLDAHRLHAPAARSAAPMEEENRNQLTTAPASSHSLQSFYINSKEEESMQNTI
Chain of mouse Peroxisome Proliferator-activated Receptor gamma (PPARg), Pparg (gene 19016) (P37238 whole entry, looked up, the tested form may be a part): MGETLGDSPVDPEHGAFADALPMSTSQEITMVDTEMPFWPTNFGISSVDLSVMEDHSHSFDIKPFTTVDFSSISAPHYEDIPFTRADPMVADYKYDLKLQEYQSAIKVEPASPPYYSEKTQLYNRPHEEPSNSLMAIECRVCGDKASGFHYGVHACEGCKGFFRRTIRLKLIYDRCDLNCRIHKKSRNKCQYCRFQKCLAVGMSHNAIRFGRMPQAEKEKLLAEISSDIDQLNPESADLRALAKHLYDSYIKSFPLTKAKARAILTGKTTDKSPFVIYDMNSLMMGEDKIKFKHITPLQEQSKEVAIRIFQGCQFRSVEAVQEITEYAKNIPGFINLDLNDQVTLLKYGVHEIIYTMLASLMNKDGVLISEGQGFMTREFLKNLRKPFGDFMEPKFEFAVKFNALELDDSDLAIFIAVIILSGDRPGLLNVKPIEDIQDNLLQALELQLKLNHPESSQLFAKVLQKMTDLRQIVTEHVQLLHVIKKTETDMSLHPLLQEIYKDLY

By AC50 is commonly meant the concentration giving half of the maximal activity seen. As to `CCCN(CCC)c1c([N+](=O)[O-])cc(S(N)(=O)=O)cc1[N+](=O)[O-]`, the AC50 in test [1] was 161 µM (active); in test [8], 40.4 µM (active); in test [9] it was 4 µM (active); in test [10] it was 22.4 µM (active). The result in test [2], in test [3], in test [4], in [5], in test [6] and in [7] was inactive. Besides, the outcome in test [11] and in [12] was inactive.

On to `COC(=O)N(OC)c1ccccc1COc1ccn(-c2ccc(Cl)cc2)n1`, for which the compound was called inactive in [1], in test [2], in test [3], in test [13], in test [4] and in test [5]. The outcome in [6], in test [7], in test [8] and in [14] was inactive. Besides, the AC50 is 2.64 µM (active) in test [9], 1.15 µM (active) in test [11], 1.43 µM (active) in test [12] and 2.7 µM (active) in test [15].

Consider `COP(=S)(OC)Oc1nc(Cl)c(Cl)cc1Cl`, for which the outcome in test [2], in test [6], in test [10] and in test [15] was inactive. Besides, the half-maximal activity concentration (AC50) is 55.8 µM (active) in test [3]; 17.5 µM (active) in test [16]; 35.3 µM (active) in test [5]; 22.9 µM (active) in [17]; 43 µM (active) in test [7]; 87.2 µM (active) in test [8]. The concentration at half-maximal activity (AC50) in test [18] was 29.7 µM (active); in test [9], 31.8 µM (active); in test [11] it was 4.74 µM (active); in [12] it was 6.11 µM (active).

Take `C#CCOS(=O)OC1CCCCC1Oc1ccc(C(C)(C)C)cc1` (centres undefined): the compound was classed as inactive in test [2], in test [3], in [13], in test [16], in [4] and in test [5]. In addition, the compound was called inactive in test [14]. For the same compound, the AC50 in test [6] was 16.1 µM (active); in [17], 4.55 µM (active); in test [8] it was 100 µM (active); in test [9], 12.1 µM (active); in test [11], 27.6 µM (active); in test [12], 38 µM (active). The concentration at half-maximal activity (AC50) in test [15] was 7.18 µM (active).
